# From PubChem BioAssay
# Not all results are given here.
# aSyn 5UTR act: Activators via SNCA 5'UTR binding, MLPCN. alpha-synuclein 5'UTR reporter, activators screen. AID 1814, 2009. activity score, % (tested at 7.5 µM), hits read low. hit rate 7.1% among 300,000; in the data active = activity score below about -60%
# Active calls of the source: *; ! = repeats disagree.
SMILES,aSyn 5UTR act
COC(=O)C1C(=O)c2c([nH]c(C(=O)OCC3CCCO3)c2C)CC1C (stereo not drawn),-112.9*
Cc1cc(C)cc(OCCn2nnc3ccccc32)c1,-126.4*
CC(C)(C)c1ccc(/C=C/C(=O)Nc2nncs2)cc1,-87.9*
O=C1c2ccccc2NC(c2ccc(O)cc2)N1c1ccccc1 (stereo not drawn),-63.8*
COC(=O)c1ccc(N/C=C\C(=O)c2ccc3c(c2)OCO3)cc1,-133.3*
CSC1=C(C#N)C(c2ccc(Cl)cc2)C2=C(CC(C)(C)CC2=O)N1 (stereo not drawn),71.1
c1ccc(CSc2ccc(-c3ccc4c(c3)OCO4)nn2)cc1,-150.4*
O=C(COc1ccccc1)Nc1nc2ccccc2[nH]1,-150.3*
CC1CCCC/C1=N\NC(=S)Nc1ccccc1 (stereo not drawn),-131.5*
O=C(NNC(=O)c1ccccc1OCc1ccccc1)c1ccccc1F,-85.1*
COc1ccccc1N=Cc1c(C)c(C#N)c2[nH]c3ccccc3n2c1=O,-89.8*
CC(=O)Nc1cc(C)c2nc(NC(C)=O)sc2c1,-89.5*
COc1ccc(/C=C2\SC(=O)N(CCNC(=O)Cn3cnnn3)C2=O)cc1,-186.6*
O=C(N/N=C/c1cc(Br)ccc1O)c1cccc(N2CCCC2=O)c1,68.4
COc1ccc(/C=C/C(=O)NC(=S)N2CCN(c3ccccc3OC)CC2)cc1,-160.0*
O=C(N/N=C/c1ccc[nH]1)c1ccc2c(c1)OCO2,-92.9*
Cc1cc2c(cc1C)C(c1cc(Br)ccc1F)CC(=O)N2 (stereo not drawn),64.9
COc1ccccc1C(=O)Nc1nc2cc3c(cc2s1)OCO3,-122.1*
Cc1ccc(C(=O)/C=C/Nc2cccc([N+](=O)[O-])c2)o1,-167.2*
Cc1nc(NC(=O)/C=C/c2ccco2)sc1C,-199.3*
COC(=O)CCCNC(=O)CCc1nnc(-c2ccc(-c3ccccc3)cc2)o1,76.9
Cn1cccc1CNC(=O)Nc1ccc(Cl)cc1,-115.5*
O=C(Nc1nc2ccc(F)cc2s1)c1ccccn1,102.4
Cc1cc(NC(=O)/C=C/c2ccc(Cl)cc2)no1,-77.7*
COc1cc(CNc2ncn[nH]2)ccc1OCc1cccc(C)c1,-95.4*
SMILES,aSyn 5UTR act
O=C(N[C@@H](Cc1ccccc1)C(=O)NC1CCCCCC1)c1ccco1,-77.6*
COC(=O)c1ccc(Oc2cc(C)nc(-n3nc(C)cc3C)n2)cc1,65.2
COc1ccc2c(c1)CC/C(=C\c1ccc(C)o1)C2=O,-170.2*
COc1ccc(N(Cc2cc3cc(OC)ccc3[nH]c2=O)S(=O)(=O)c2ccc(NC(C)=O)cc2)cc1,93.3
COC(=O)Cc1ccc(NC(=O)c2cccs2)cc1,-159.0*
CCC(=O)NC(c1cccs1)c1ccc2cccnc2c1O (stereo not drawn),79.6
CC(C)Oc1ccc(C(=O)NC(=S)N2CCOCC2)cc1,-78.8*
O=C(NCc1ccccn1)Nc1ccc(Cl)cc1Cl,-97.0*
Cc1cc(C(=O)COC(=O)Cc2n[nH]c(=O)c3ccccc23)c(C)n1-c1ccc2c(c1)OCCO2,-99.7*
CSc1ccc(/C=N/NC(=O)c2ccc(O)cc2)cc1,-116.9*
Cc1ccc(N=Nc2c(C)[nH]n(C(N)=S)c2=O)cc1,-115.7*
CN(C(=O)c1ccco1)c1nnc(-c2ccc(F)cc2)s1,-199.6*
CCN(CC)c1ccc(NC(=O)C2CC3CCC2C3)cc1 (stereo not drawn),-68.4*
CNc1ccccc1C(=O)OCC(=O)c1ccc(F)cc1,-69.9*
CC(C)(C)C(=O)NC(=S)Nc1cccc(C(=O)O)c1,-160.7*
COc1ccc(N2CCN(C(=O)C3(C)CC3(Cl)Cl)CC2)cc1 (stereo not drawn),-82.1*
Cc1ccc2nc(SC(C)C(=O)N3CCOCC3)[nH]c2c1 (stereo not drawn),-94.4*
Clc1cccc(Cl)c1CSc1cc2c(nn1)-c1ccccc1CC2,-83.0*
Cc1c(C(=O)NCc2ccccn2)oc2ccc(Br)cc12,-130.8*
O=C(Nc1cccc(Cl)c1)OCCOc1ccccc1,-139.9*
CCC(=O)NC(c1ccc(OC)cc1)c1cc(Cl)c2cccnc2c1O (stereo not drawn),80.7
COc1cccc(CNc2ccc(F)c(Cl)c2)c1O,-183.8*
CCOc1cccc(C(=O)NC(=S)Nc2cccnc2)c1,-142.1*
O=c1c2ccccc2c(-c2ccc(O)cc2)nn1-c1cccc(C(F)(F)F)c1,52.2
Cc1cc(/C=c2/sc3nc4ccccc4n3c2=O)c(C)n1-c1ccccn1,87.9
SMILES,aSyn 5UTR act
Nc1nonc1-n1nnc(C(=O)N/N=C/C=C/c2ccccc2)c1CSC1=NCCS1,-79.8*
O=C(NCCc1ccccc1)C(=O)NC1CCCCC1,-104.9*
Clc1ccc(/C=N/Nc2nnc(Cl)c3ccccc23)cc1,-164.8*
Cc1ccc(C)c(NC(=O)c2ccccn2)c1,-72.1*
COc1ccc(C2=NOC(COc3ccc4c(C)cc(=O)oc4c3)C2)c(OC)c1 (stereo not drawn),82.6
CCC(C)c1ccc(NC(=O)c2cccs2)cc1 (stereo not drawn),-71.0*
CCN(C(=O)COC(=O)/C=C/c1cnc2ccccc2n1)c1ccccc1,-64.7*
COc1cccc(C(=O)NCCSc2ccc(F)cc2)c1,-156.9*
Cc1occc1C(=O)N/N=C/c1cccc2ccccc12,-200.2*
COC(=O)c1ccc(NC(=O)c2ccc3c(c2)OCO3)cc1,-143.7*
Cc1ccc(COc2ccc3c(c2)OCO3)cc1,-114.0*
CCc1ccc2[nH]c3nc(C)cc(C)c3c(=O)c2c1,-231.8*
Clc1ccccc1Cn1nnc(-c2ccccc2)n1,-153.0*
